Assay results from PubChem BioAssay (Tox21).
Results filed as inconclusive are left out. Activity calls are given as the source filed them. Calls come from the whole dose curve; as a rule, active = well fitted cell-killing curve with a large enough effect in the repeat runs; inconclusive = weak or mixed curves, or effect the other way; inactive = flat fitted curve, though single readings scatter.

Test: qHTS RealTime-Glo MT Cell Viability Assay in HepG2 cells - 0 hour (AID 1224889); note: nearly all actives have a fitted effect of over 50% in size
Settings: RealTime-Glo luminescence; series mostly up to 76.8 µM; activity change, negative = cytotoxicity: at the top concentration
Source text: U.S. Tox21 Program National Center for Advancing Translational Sciences [NCATS] NIH Chemical Genomics Center [NCGC] U.S. Environmental Protection Agency [EPA] National Institutes of Environmental Health Sciences [NIEHS] National Toxicology Program [NTP] U.S. Food and Drug Administration [FDA] Tox21 Assay Overview: Measure of cell viability is critical in the cell-base assay. Analysis of cell viability is necessary for the characterization of cell responses to cytotoxic drugs and environmental stress. A RealTime-Glo MT Cell Viability Assay to monitor cell viability in real time of continues cell culture during 40 hours of compound treatment was used to screen Tox21 10K library compounds in HepG2 cells. The RealTime-Glo MT Cell Viability Assay is a nonlytic, homogeneous, bioluminescent method to measure cell viability in real time using a simple, plate-based method. The assay involves adding NanoLuc luciferase and a cell-permeant prosubstrate to cells in culture. Viable cells reduce the proprietary prosubstrate to generate a substrate for NanoLuc luciferase. This substrate diffuses from cells into the surrounding culture medium, where it is rapidly used by the NanoLuc Enzyme to produce a luminescent signal. The signal correlates with the number of viable cells, making the assay well suited for cytotoxicity studies.
Tox21 Assay Protocol Summary: The mixture of HepG2 cell suspension and reagents were dispensed at 600cells/6 ul/well in 1536-well tissue culture treated black solid bottom plates using a Multidrop dispenser. After the assay plates were incubated at a 37 C/5% CO2 incubator for 5 hours, 23 nL of compounds dissolved in DMSO, positive and negative controls was transferred to the assay plate by a pintool work station. The plates were incubated at 37 C for 40 hours. The luminescence intensity were measured at 0h, 8h, 16h, 24h, 32h and 40h time points using ViewLux plate reader during compound treatment.
% is set by controls: 0 for no effect and ±100 for the full control effect.

Row | SMILES | activity change, negative = cytotoxicity | Potency
1 | Cc1occc1SSc1ccoc1C | -11.6% (inactive) | –
2 | c1ccc(Sc2ccccc2)cc1 | -2.61% (inactive) | –
3 | CCCSS/C(CCO)=C(\C)N(C=O)Cc1cnc(C)nc1N | -0.785% [at 35.3 µM] (inactive) | –
4 | O=CC1CC1 | 0.195% (inactive) | –
5 | CCCCCCS | 1.96% (inactive) | –
6 | Oc1cc2ccccc2cc1O | 13.9% (inactive) | –
7 | O=C(O)CCCCCCC(=O)O | -2.27% (inactive) | –
8 | CCOCN(C(=O)CS(=O)(=O)O)c1c(C)cccc1CC | -10.2% (inactive) | –
9 | O=C1OC(=O)c2ccc3c4c(ccc1c24)C(=O)OC3=O | 2% (inactive) | –
10 | Cc1cncc(C)c1 | 16.1% (inactive) | –
11 | Cc1cn[nH]c1 | 8.62% [at 35.3 µM] (inactive) | –
12 | CCCCCCOc1ccc(O)cc1 | -1.46% (inactive) | –
13 | Cc1cccc(C)c1NC(=O)CN1CCN(CCCC(c2ccc(F)cc2)c2ccc(F)cc2)CC1 | 1.04% [at 35.3 µM] (inactive) | –
14 | CCOC(=O)CC(C)O (stereo not given) | 16.6% (inactive) | –
15 | O=S(=O)(O)c1cc(S(=O)(=O)O)c2ccc3c(S(=O)(=O)O)cc(S(=O)(=O)O)c4ccc1c2c43 | 4.18% [at 15.8 µM] (inactive) | –
16 | O=Nc1ccc(NO)cc1 | -3.73% (inactive) | –
17 | CC(C)C(=O)OCc1ccccc1 | 4.67% (inactive) | –
18 | OCCC(O)CO (stereo not given) | 15.1% (inactive) | –
19 | CC(C)CCOCCC(C)C | -12.3% (inactive) | –
20 | COc1cc(C(C)C)c2c(c1)S(=O)(=O)N(COc1cc(=O)n3cccc(OCCN4CCCCC4)c3n1)C2=O | -4.58% [at 15.8 µM] (inactive) | –

Row | SMILES | activity change, negative = cytotoxicity | Potency
21 | CN(Cc1cc(Br)cc(Br)c1N)C1CCCCC1 | 4.62% [at 35.3 µM] (inactive) | –
22 | O=C1NC2CCCCN2C12CCN(CCCN1c3ccccc3CCc3ccc(Cl)cc31)CC2 (stereo not given) | -4.23% [at 35.3 µM] (inactive) | –
23 | CCCCOC(=O)C(C)CC (stereo not given) | 14.4% (inactive) | –
24 | CC(=O)O[C@@H]1C[C@@H]2CC[C@@]1(C)C2(C)C | -1.95% (inactive) | –
25 | Cc1cnccn1 | -12.4% (inactive) | –
26 | S=P(N1CC1)(N1CC1)N1CC1 | 7.42% (inactive) | –
27 | C[C@]12CC[C@H]3C(=CCc4cc(O)ccc43)[C@@H]1CCC2=O | -21% (inactive) | –
28 | CCCCC(CC)COC(=O)c1ccc(O)cc1 (stereo not given) | – | inactive
29 | O=C=NCc1cccc(CN=C=O)c1 | 2.48% [at 15.8 µM] (inactive) | –
30 | C1CC(COCC2CO2)CCC1COCC1CO1 (stereo not given) | -5.95% (inactive) | –
31 | CCCCCCCC/C=C/CCCOC(C)=O | 12.2% (inactive) | –
32 | CSc1c(Cl)c(Cl)c(Cl)c(Cl)c1Cl | 0.844% (inactive) | –
33 | CCC(=O)OCCc1ccccc1 | 0% (inactive) | –
34 | COC(=O)[C@]1(C)CCC[C@@]2(C)[C@H]1CC=C1C=C(C(C)C)CC[C@@H]12 | -8.35% (inactive) | –
35 | CCOC(=O)[C@@](C)(N)Cc1ccc(O)c(O)c1 | -3.42% [at 35.3 µM] (inactive) | –
36 | CCOCOCC | 4.53% (inactive) | –
37 | CN1CN(C)CN(C)C1 | -4.95% (inactive) | –
38 | CC(C)=C1CC[C@@H](C)CC1=O | 1.68% (inactive) | –
39 | O=C(O)CC(=O)O | -8.57% (inactive) | –
40 | CC(C)(c1cc(Br)c(OCCO)c(Br)c1)c1cc(Br)c(OCCO)c(Br)c1 | -6.3% (inactive) | –
